Common to all, as to assay type: functional
The subject of assay [1] is Plasmodium falciparum. Kind of assay: GSK_TCMDC: Inhibition of Plasmodium falciparum 3D7 in whole red blood cells, using parasite LDH activity as an index of growth. Test compounds present at 2uM.
The test system of assay [2] is Plasmodium falciparum. The experiment in a line: GSK_TCMDC: Inhibition of Plasmodium falciparum Dd2 in whole red blood cells, using parasite LDH activity as an index of growth. Test compounds present at 2uM.
The test system of assay [3] is HepG2. The experiment in a line: GSK_TCMDC: Percent inhibition of human HepG2 cell line. Test compounds present at 10uM.

Results on nine compounds are retold here after ChEMBL document CHEMBL1157539, “Thousands of chemical starting points for antimalarial lead identification” (Nature, 2010).

Turning to `COc1cccc(CCc2ccc(O)c3c2C[C@H]2C[C@H]4[C@H](N(C)C)C(O)=C(C(N)=O)C(=O)[C@@]4(O)C(O)=C2C3=O)c1.Cl`, the Inhibition in assay [1] was found to be 93%; in assay [2], 67%; in assay [3], 43%.
Consider `Cc1ccc(NC(=O)NCCCCCN2CCC(c3c[nH]c4ccccc34)CC2)cc1I`, for which the Inhibition in assay [1] is recorded as 94%; in assay [2], 5%; in assay [3] it was 96%.
Take `CCCC[C@H](NC(=O)O[C@H](COc1ccc(OCc2ccccc2)cc1)C(C)(C)C)C(=O)C(=O)Nc1cc[nH]n1`: the Inhibition in assay [1] is given as 88%; in assay [2], 71%; in assay [3] it was 21%.
On the same counts, the results for `FC(F)(F)c1ccc2[nH]c(-c3ccc(-c4ccc(CN5CCN(c6ccncc6)CC5)cc4)cc3)nc2c1.O=C(O)C(F)(F)F` are 100%, 99% and 91%.
For the compound `CS(=O)(=O)c1ccc(OCCCN(Cc2ccccc2C(F)(F)F)c2ccc(C#N)c(C(F)(F)F)c2)cc1`, the Inhibition is 94% in assay [1], 76% in assay [2] and 4% in assay [3].
On the same counts, the results for `COc1ccc(C(=O)CCC(=O)N(Cc2ccc(-c3ccc(CNCCc4ccc(S(C)(=O)=O)cc4)cn3)cc2)Cc2ccc3c(c2)OCO3)cc1F.O=C(O)C(F)(F)F` are 95%, 41% and 13%.
On the same counts, the results for `O=C(CN1CCCC1)Nc1cccc(C(=O)Nc2cccc(C(F)(F)F)c2)c1` are 95%, 83% and 9%.
On the same counts, the results for `Cc1ccc(NC(=O)c2cccc(CN3CCCN(Cc4cccc(O)c4)CC3)c2)cc1F.O=C(O)C(F)(F)F` are 99%, 45% and 20%.
For the compound `CCn1c(SCC(=O)Nc2cc(C(F)(F)F)ccc2Cl)nc2ccccc2c1=O`, the Inhibition in assay [1] came out at 93%; in assay [2], 95%; in assay [3] it was 8%.

The term Inhibition denotes the share of the control response that was lost under treatment. Low readings indicate a weak effect, high ones a strong effect.
